# The whole screen tested about 320,000 compounds, of which about 22,000 (6.9%) were called active. Another 27% or so got no clear call; they are omitted. Many of the other results were omitted from the sample, so actives are more common in it than they were. A number with no mark means an inactive call. Calls come from the whole dose curve; as a rule, active = well fitted inhibition curve with a large enough effect; inconclusive = small, poorly fitted or top-dose-only effect, or another doubt; inactive = no such curve, though single readings can be large or run the other way.
# Assay: Primary qHTS for delayed death inhibitors of the malarial parasite plastid, 96 hour incubation
# Conditions: P. falciparum luciferase reporter growth; series mostly up to 28.7 µM; activity change, negative = inhibition: at the top concentration
# Text: The goal of this screen is to discover new antimalarial compounds that act by inhibiting the development of the apicoplast in the malarial parasite Plasmodium falciparum. The biochemical processes that make this organelle essential for erythrocytic stage parasites are not well understood. However, antibiotics such as azithromycin and tetracycline, which target the apicoplast translational machinery, have a potent antimalarial effect.
# We have developed a cell-based assay that measures parasite growth based on the expression of an integrated copy of a firefly luciferase reporter. To detect small molecules that cause this "delayed death" phenotype, erythrocytes infected with the luciferase-expressing parasites were incubated with compounds for either one or two generations, corresponding to 48 and 96 hours, respectively. Compounds that inhibit parasite growth in the second generation, but not the first, should be enriched in antimalarials that target the apicoplast. Growth inhibition is detected by a decrease in luciferase activity.
# Assay Provider: David Fidock and Eric Ekland, Columbia University
# Keywords: NIH Roadmap, MLPCN, MLI, MLSMR, qHTS, NCGC, qHTS, malaria, luciferase, viability
# Four microliters of infected erythrocytes (2% hematocrit, 0.05% parasitemia final concentration) in culture medium were dispensed and the plates incubated for 96 hours at 37 C in 5% CO2. Two microliters of luciferase detection reagent was added and luminescence was detected by a ViewLux (PerkinElmer) reader.
# % is set by controls: 0 for no effect and ±100 for the full control effect; potency is the fitted concentration of half-maximal effect.
SMILES,"activity change, negative = inhibition",Potency
CCOc1ccc2nc(N(CCN(C)C)C(=O)c3ccc4ccccc4c3)sc2c1,-14.3%,
Cc1ccc(S(=O)(=O)N2CC(=O)Nc3ccccc32)cc1C,,13.1 µM (active)
CNc1nc2c(C)cccn2c(=O)c1C=Nc1ccc(OC)cc1,29.5%,
CCOc1ccc(C(=O)Nc2ccc(S(=O)(=O)Nc3cc(C)on3)cc2)cc1,,2.94 µM (active)
CCCCn1c(N)c(N(CC(C)C)C(=O)CSc2ccc([N+](=O)[O-])cc2)c(=O)[nH]c1=O,8.89%,
CCc1cccc(NC(=O)COC(=O)c2cc(=O)c3ccccc3o2)c1,20.8%,
O=c1cc(CSc2ccccn2)nc(N2CCN(c3ccccc3)CC2)[nH]1,-8.4% [at 5.75 µM],
CC1CC(C)(C)n2c(O)c(N=NC(N)=S)c3cccc1c32 (stereo unspecified),11.4%,
CC(C)CC(=O)c1c[nH]c(C(=O)NCc2ccccc2)c1,-10.9%,
CCCCN(C(=O)c1ccc(S(=O)(=O)N2CCOCC2)cc1)C1CCS(=O)(=O)C1 (stereo unspecified),22%,
Cc1ccc(S(=O)(=O)N2[C@@H](c3ccccc3F)C(C(=O)O)=CC[C@H]2c2ccc(Cl)cc2)cc1,59.7%,
CCc1cc(C(=O)Nc2nnc(C3CC3)s2)sc1C,31%,
CC(C)c1ccc(Cc2nnc(NCCCO)[nH]c2=O)cc1,-6.72%,
CCn1c(CC(=O)Nc2ccccc2)nnc1SCC(=O)N1CCOCC1,8.31%,
COc1ccc(N2CCN(C(=O)CNC(=O)c3ccc(C(C)(C)C)cc3)CC2)cc1,,4.65 µM (active)
N#Cc1cccc(OC(=O)c2ccc3c(=O)n4c(nc3c2)CCC4)c1,47.2%,
COc1ccc(OCC(=O)NNC(=O)c2ccc(-c3ccccc3)cc2)cc1,-17.4%,
CCOc1ccc(C(C)=O)cc1COC(=O)CNC(=O)c1cccs1,-25.3%,
O=C(NCc1ccc(F)cc1)C1CCC(CNc2c(N3CCOCC3)c(=O)c2=O)CC1 (stereo unspecified),-22.9%,
CCC1(CC)Cc2ccccc2-c2nc(CCl)[nH]c(=O)c21,75.3%,
O=C(NCC(=O)N1CCCCCCC1)c1ccccc1Cl,70.2%,
COc1ccc(C2CC(c3cccs3)=NN2c2ccc(F)cc2)cc1OC (stereo unspecified),0%,
Cc1ccc(N(C(=O)CNC(=O)c2ccco2)C(C(=O)NC2CCCC2)c2ccncc2)cc1 (stereo unspecified),3.8%,
CCOc1ccc(NC(=O)CC2C(=O)N(c3ccccc3)C(=O)N2CCOC)cc1 (stereo unspecified),35.9%,
Oc1ccc(/C=N/NC2=NCCCCC2)c(O)c1,27.9%,
Cc1cc(C)n(-c2ccc(NC(=O)C3CCCCN3C(=O)c3cccs3)cc2)n1 (stereo unspecified),33.4%,

SMILES,"activity change, negative = inhibition",Potency
COc1ccc(C2Nc3ccccc3C(=O)N2c2ccc(F)cc2)cc1Cn1nnc2ccccc21 (stereo unspecified),,9.28 µM (active)
O=C(CN(C(=O)CNC(=O)c1cccs1)c1cccc(F)c1)NC1CCCCC1,8.81%,
COC(=O)c1ccc(S(=O)(=O)NCc2ccccc2)n1C,70.9%,
COc1ccc(C(=O)n2nc(C)c(Br)c2C)cc1OC,-23.3%,
Cc1ccc(Cl)c(OCC(=O)N2CCc3ccccc3C2)c1,-26.9%,
C/C(=N\NC(=O)Cc1ccccc1[N+](=O)[O-])c1cccnc1,-21.8%,
C=CCOc1ccc(/C=C/C(=O)OC(C)C(=O)Nc2ccc(NC(C)=O)cc2)cc1 (stereo unspecified),32.7%,
CCc1ccc(S(=O)(=O)Nc2ccc(C)c(NS(C)(=O)=O)c2)cc1,4.07%,
CN1CCN(Cc2nc3c(c(=O)n(C)c(=O)n3C)n2Cc2cccc3ccccc23)CC1,2.21% [at 5.75 µM],
O=C1C2CCCN2C(=O)N1CCCCN1CCN(c2cccc(C(F)(F)F)c2)CC1 (stereo unspecified),,13.1 µM (active)
COc1cccc(CNC(=O)C(=O)NCCC2CCCCN2S(=O)(=O)c2ccc(C)cc2)c1 (stereo unspecified),,10.4 µM (active)
CC(C)CCn1c(=O)c2c(nc3n2CCCN3Cc2ccccc2)n(C)c1=O,,6.57 µM (active)
Cn1ccsc1=NC(=O)c1cc(S(=O)(=O)N2CCOCC2)ccc1Cl,-14.7%,
COC(=O)[C@H](Cc1ccccc1)NC(=O)Nc1ccc(OC)cc1,26.2%,
O=C(Nc1cccc(Cl)c1N1CCOCC1)c1ccc2c(c1)OCCO2,47.9% [at 5.75 µM],
Cc1onc(NC(=O)c2ccc([N+](=O)[O-])o2)c1Br,,5.86 µM (active)
CC(CCN1CCN=C1N(C)C)c1ccccc1 (stereo unspecified),0%,
Cn1c2ccccc2c(=O)c2c(O)cccc21,44.5%,
CC1(C)Oc2ccc3ccc(=O)oc3c2/C(=N/O)C1=O,-23.1%,
COc1cc(CNCc2ccc3c(c2)OCO3)c([N+](=O)[O-])cc1OC,3.58%,
COc1cccc(NC(=O)N2CCCC2C(=O)NC2CCCCC2)c1 (stereo unspecified),-1.78%,
CCOC(=O)c1nnn(-c2nonc2-n2cccc2)c1CN1CCC(C(=O)OCC)CC1,,0.928 µM (active)
COc1ccc(CS(=O)/C(Cl)=C(/Cl)C(=O)Nc2ccc(OC)nc2)cc1 (stereo unspecified),,2.94 µM (active)
CC(C)C[C@@H](COc1ccccc1)N1CCN(CC(C)C)CCC1=O,,11.7 µM (active)
COc1ccc(N2CCN(C(=O)CSc3ncnc4c3cnn4-c3ccc(OC)cc3)CC2)cc1,-5.18%,

# From PubChem BioAssay AID504834 (National Center for Advancing Translational Sciences (NCATS), 2011)
